A short description of experiment [1]: NCI Yeast Anticancer Drug Screen. Data for the rad50 strain (AID 155).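 Note: 0% = growth of vehicle-only cultures of the same strain.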 The following applies: S. cerevisiae rad50 strain growth inhibition, active compounds read high. In a few lines:
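Compounds were tested on a yeast strain with an engineered DNA damage repair alteration; the reported value is growth inhibition normalised to vehicle treatment.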

A short description of experiment [2]: NCI Yeast Anticancer Drug Screen. Data for the mec2-1 strain (AID 157). The settings on record: S. cerevisiae mec2-1 strain, active compounds read high. In outline:
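Readout is yeast growth inhibition, normalised to vehicle-treated controls, in the mec2-1 strain exposed to compound.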

Experiment [3] is described as follows: NCI Yeast Anticancer Drug Screen. Data for the sgs1 mgt1 strain (AID 161).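 Note: 0% = growth of cultures given vehicle only.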 The following applies: S. cerevisiae sgs1 mgt1 strain, active compounds read high. In a few lines: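 Yeast cells carrying a defined DNA-repair defect were exposed to test compounds. Growth inhibition was measured relative to vehicle-treated controls.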
Experiment [4] in a line: NCI Yeast Anticancer Drug Screen. Data for the cln2 rad14 strain (AID 165).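 Note: 0% = growth equal to vehicle treated cultures.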 The following applies: S. cerevisiae cln2 rad14 strain, active compounds read high. In a few lines: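 Relative to vehicle controls, growth inhibition of compound-treated cln2 rad14 yeast was recorded.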
Experiment [5] is described as follows: NCI Yeast Anticancer Drug Screen. Data for the bub3 strain (AID 167). The settings on record: S. cerevisiae bub3 mutant strain, active compounds read high. In outline: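 Growth of a checkpoint-deficient yeast mutant is measured after compound exposure. Values represent inhibition relative to vehicle.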
Experiment [6] can be described thus: NCI Yeast Anticancer Drug Screen. Data for the mlh1 rad18 strain (AID 175). The following applies: S. cerevisiae mlh1 rad18 strain growth inhibition, active compounds read high. In a few lines: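 Test agents were incubated with a yeast strain of defined genotype (DNA damage repair defect). Inhibition of growth was derived by comparison with vehicle-exposed cultures.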

Setting [7] is: at 5.0 µM (retest, dose inferred, filed as 0.5).
[8] abbreviates: at 50.0 µM (retest, dose inferred, filed as 5.0).

About 79,000 compounds went through this panel and 15% of them were active in at least one assay; those are over-represented in the sample as a whole. Unmarked numbers belong to inactive results. Active and inactive are the calls of the source. Cut-off read from the data, not from the text of the source: active = growth inhibition above about 70%; inactive = the rest.

With `c1ccc2cc3c(cc2c1)Nc1c2ccccc2nc2cccc-3c12`, the growth inhibition in experiment [1] (setting [7]) is 31%; in experiment [1] (setting [8]) it was 70% (active); in experiment [1] (at 50.0 µM) it was 54%; in experiment [2] (setting [7]) it was 17%; in experiment [2] (setting [8]) it was 57%; in experiment [2] (at 50.0 µM), 70.5% (active). For the same molecule, the growth inhibition in experiment [3] (setting [7]) was 24%; in experiment [3] (setting [8]), 72% (active); in experiment [3] (at 50.0 µM) it was 79.4% (active); in experiment [4] (setting [7]), 25%; in experiment [4] (setting [8]), 54%; in experiment [4] (at 50.0 µM), 56.5%. Further, the growth inhibition is 15% in experiment [5] (setting [7]); 78% (active) in experiment [5] (setting [8]); 81.3% (active) in experiment [5] (at 50.0 µM); 29% in experiment [6] (setting [7]); 71% (active) in experiment [6] (setting [8]); 89.8% (active) in experiment [6] (at 50.0 µM).

Take `NC(=O)C1CCCN1C(=O)C1CCCN(Cc2ccc(CN3CCCC(C(=O)N4CCCC4C(N)=O)C3)cc2)C1` (stereo not given): the growth inhibition is -1% in experiment [1] (setting [7]); -5% in experiment [1] (setting [8]); 91.5% (active) in experiment [1] (at 50.0 µM); 8% in experiment [2] (setting [7]); 1% in experiment [2] (setting [8]); 74.2% (active) in experiment [2] (at 50.0 µM). Besides, the growth inhibition in experiment [3] (setting [7]) was -10%; in experiment [3] (setting [8]), -11%; in experiment [3] (at 50.0 µM), 74.4% (active); in experiment [4] (setting [7]), -13%; in experiment [4] (setting [8]), 11%; in experiment [4] (at 50.0 µM), 74.7% (active). The growth inhibition in experiment [5] (setting [7]) is 16%; in experiment [5] (setting [8]), 13%; in experiment [5] (at 50.0 µM), 78.8% (active); in experiment [6] (setting [7]), -10%; in experiment [6] (setting [8]) it was -12%; in experiment [6] (at 50.0 µM) it was 78.3% (active).

For the molecule `CCCCCC[C@@H](O)C/C=C\CCCCCCCC(=O)OCCCC`, the growth inhibition in experiment [1] (setting [7]) was -2%; in experiment [1] (setting [8]) it was -7%; in experiment [1] (at 50.0 µM), 23.6%; in experiment [2] (setting [7]), -4%; in experiment [2] (setting [8]), -7%; in experiment [2] (at 50.0 µM), 26.1%. Also, the growth inhibition was -1% in experiment [3] (setting [7]); -5% in experiment [3] (setting [8]); 23.6% in experiment [3] (at 50.0 µM); -3% in experiment [4] (setting [7]); -8% in experiment [4] (setting [8]); 75.8% (active) in experiment [4] (at 50.0 µM). Besides, the growth inhibition in experiment [5] (setting [7]) is -6%; in experiment [5] (setting [8]), -7%; in experiment [5] (at 50.0 µM), 24.6%; in experiment [6] (setting [7]), 0%; in experiment [6] (setting [8]), 1%; in experiment [6] (at 50.0 µM), 23.9%.

`C#CCNC(C)(C)C`: the growth inhibition was 1% in experiment [1] (setting [7]); 4% in experiment [1] (setting [8]); 98.5% (active) in experiment [1] (at 50.0 µM); -5% in experiment [2] (setting [7]); 1% in experiment [2] (setting [8]); 99.4% (active) in experiment [2] (at 50.0 µM). The growth inhibition in experiment [3] (setting [7]) is -2%; in experiment [3] (setting [8]), -3%; in experiment [3] (at 50.0 µM) it was 86% (active); in experiment [4] (setting [7]) it was -3%; in experiment [4] (setting [8]) it was 2%; in experiment [4] (at 50.0 µM), 98.7% (active). Moreover, the growth inhibition in experiment [5] (setting [7]) is 3%; in experiment [5] (setting [8]), -2%; in experiment [5] (at 50.0 µM) it was 99.7% (active); in experiment [6] (setting [7]), -1%; in experiment [6] (setting [8]), 1%; in experiment [6] (at 50.0 µM), 99.1% (active).

Regarding `O=[N+]([O-])c1ccc2c(c1)/C(=N\O)c1cc(Br)ccc1-2`, the growth inhibition in experiment [1] (setting [7]) was 14%; in experiment [1] (setting [8]), 39%; in experiment [1] (at 50.0 µM), 91.4% (active); in experiment [2] (setting [7]), 5%; in experiment [2] (setting [8]), 24%; in experiment [2] (at 50.0 µM), 71% (active). Moreover, the growth inhibition is 13% in experiment [3] (setting [7]); 33% in experiment [3] (setting [8]); 67.2% in experiment [3] (at 50.0 µM); -2% in experiment [4] (setting [7]); 14% in experiment [4] (setting [8]); 35.4% in experiment [4] (at 50.0 µM). Besides, the growth inhibition in experiment [5] (setting [7]) is -5%; in experiment [5] (setting [8]) it was 3%; in experiment [5] (at 50.0 µM) it was 13.7%; in experiment [6] (setting [7]) it was 10%; in experiment [6] (setting [8]), 29%; in experiment [6] (at 50.0 µM), 96.8% (active).

Take `O=C(CC(=O)c1ccccc1)CC(=O)c1ccccc1`: the growth inhibition in experiment [1] (setting [7]) is 31%; in experiment [1] (setting [8]) it was 81% (active); in experiment [1] (at 50.0 µM), 87.7% (active); in experiment [2] (setting [7]) it was 24%; in experiment [2] (setting [8]), 85% (active); in experiment [2] (at 50.0 µM), 68.5%. The growth inhibition in experiment [3] (setting [7]) is 38%; in experiment [3] (setting [8]), 85% (active); in experiment [3] (at 50.0 µM), 74.7% (active); in experiment [4] (setting [7]), 31%; in experiment [4] (setting [8]), 55%; in experiment [4] (at 50.0 µM), 65.9%. The growth inhibition in experiment [5] (setting [7]) was 44%; in experiment [5] (setting [8]) it was 95% (active); in experiment [5] (at 50.0 µM) it was 88.7% (active); in experiment [6] (setting [7]) it was 38%; in experiment [6] (setting [8]), 95% (active); in experiment [6] (at 50.0 µM) it was 84% (active).

`CCCC(=O)Nc1cc([N+](=O)[O-])ccc1O`: the growth inhibition in experiment [1] (setting [7]) was -129%; in experiment [1] (setting [8]), 97% (active); in experiment [1] (at 50.0 µM) it was 99.3% (active); in experiment [2] (setting [7]), -38%; in experiment [2] (setting [8]), 98% (active); in experiment [2] (at 50.0 µM), 90% (active). The growth inhibition in experiment [3] (setting [7]) is -51%; in experiment [3] (setting [8]), 88% (active); in experiment [3] (at 50.0 µM) it was 63.2%; in experiment [4] (setting [7]) it was -57%; in experiment [4] (setting [8]), 84% (active); in experiment [4] (at 50.0 µM), 96.7% (active). For the same molecule, the growth inhibition in experiment [5] (setting [7]) is -57%; in experiment [5] (setting [8]), 97% (active); in experiment [5] (at 50.0 µM), 95.2% (active); in experiment [6] (setting [7]) it was -127%; in experiment [6] (setting [8]) it was 93% (active); in experiment [6] (at 50.0 µM) it was 98% (active).

Take `Nc1nc(=Nc2ccccc2)ss1`: the growth inhibition is -12% in experiment [1] (setting [7]); 99% (active) in experiment [1] (setting [8]); 84.8% (active) in experiment [1] (at 50.0 µM); 6% in experiment [2] (setting [7]); 100% (active) in experiment [2] (setting [8]); 71.1% (active) in experiment [2] (at 50.0 µM). Also, the growth inhibition in experiment [3] (setting [7]) is 0%; in experiment [3] (setting [8]) it was 99% (active); in experiment [3] (at 50.0 µM), 86.5% (active); in experiment [4] (setting [7]) it was -7%; in experiment [4] (setting [8]) it was 99% (active); in experiment [4] (at 50.0 µM) it was 45.4%. For the same molecule, the growth inhibition in experiment [5] (setting [7]) is -11%; in experiment [5] (setting [8]) it was 100% (active); in experiment [5] (at 50.0 µM), 57.5%; in experiment [6] (setting [7]) it was 12%; in experiment [6] (setting [8]), 99% (active); in experiment [6] (at 50.0 µM), 78.7% (active).

`CN(C)/N=C\C1CC=CCC1` (stereo not given): the growth inhibition in experiment [1] (setting [7]) is -148%; in experiment [1] (setting [8]) it was -148%; in experiment [1] (at 50.0 µM), 25.2%; in experiment [2] (setting [7]), -46%; in experiment [2] (setting [8]) it was -51%; in experiment [2] (at 50.0 µM) it was 5.35%. In addition, the growth inhibition in experiment [3] (setting [7]) was -58%; in experiment [3] (setting [8]) it was -61%; in experiment [3] (at 50.0 µM), 30.9%; in experiment [4] (setting [7]) it was -58%; in experiment [4] (setting [8]), -70%; in experiment [4] (at 50.0 µM) it was 82.9% (active). For the same molecule, the growth inhibition is -71% in experiment [5] (setting [7]); -80% in experiment [5] (setting [8]); 21.8% in experiment [5] (at 50.0 µM); -141% in experiment [6] (setting [7]); -120% in experiment [6] (setting [8]); 38% in experiment [6] (at 50.0 µM).

Regarding `CC(=O)N(C1=C(Cl)C(=O)c2ccccc2C1=O)c1ccc(F)cc1`, the growth inhibition in experiment [1] (setting [7]) was 28%; in experiment [1] (setting [8]), 99% (active); in experiment [1] (at 50.0 µM), 98.8% (active); in experiment [2] (setting [7]), 39%; in experiment [2] (setting [8]), 98% (active); in experiment [2] (at 50.0 µM) it was 99.3% (active). For the same molecule, the growth inhibition in experiment [3] (setting [7]) was 35%; in experiment [3] (setting [8]), 99% (active); in experiment [3] (at 50.0 µM), 99.4% (active); in experiment [4] (setting [7]) it was 13%; in experiment [4] (setting [8]) it was 98% (active); in experiment [4] (at 50.0 µM), 94.4% (active). Further, the growth inhibition in experiment [5] (setting [7]) was 57%; in experiment [5] (setting [8]), 99% (active); in experiment [5] (at 50.0 µM) it was 97.4% (active); in experiment [6] (setting [7]) it was 39%; in experiment [6] (setting [8]) it was 99% (active); in experiment [6] (at 50.0 µM) it was 99.4% (active).
